Reference: PubChem BioAssay (Tox21)
Inconclusive results are not listed. Activity calls are given as the source filed them. Unless noted, the call rests on the fitted dose curve; in most records, active means well fitted curve in the direction sought with a large enough effect in the repeat runs; inconclusive means weak or mixed curves; inactive means no such curve, though single readings can be large; an effect the other way counts as inactive or inconclusive.

Legend:
[1] = qHTS RealTime-Glo MT Cell Viability Assay in HepG2 cells - 32 hour (AID 1224877); further: nearly all actives have a fitted effect of over 55% in size
Summary of the method: (§1)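 HepG2 cells (600/well) were dispensed with RealTime-Glo reagents, incubated 5 h at 37 °C, then treated with compounds in DMSO for up to 40 h. Nonlytic NanoLuc luminescence reflecting viable cells was read at each stated time point.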

[2] = qHTS RealTime-Glo MT Cell Viability Assay in HEK293 cells - 0 hour (AID 1224880); further: top concentration of the series differs between compounds; nearly all actives have a fitted effect of over 45% in size
Summary of the method: (§2)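 Cells were seeded together with NanoLuc luciferase and a prosubstrate that viable cells reduce to a luciferase substrate. After a 5 h incubation at 37 C/5% CO2, compounds were added and luminescence was measured repeatedly during 40 h of treatment.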

[3] = A CellTox Green Cytotoxicity Assay to monitor cytotoxicity in HEK293 cells - 32 hour (AID 1224881); further: nearly all actives have a fitted effect of over 40% in size
Summary of the method: (§3)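 Nonlytic real-time cytotoxicity: HEK293 + CellTox Green reagent plated, 5 h preincubation, pintool compound addition (23 nL in DMSO), 37 C for 40 h, fluorescence measured at successive time points.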

[4] = A CellTox Green Cytotoxicity Assay to monitor cytotoxicity in HepG2 cells - 0 hour (AID 1224882); further: nearly all actives have a fitted effect of over 35% in size
Summary of the method: (§4)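 Read-out is fluorescence of a cyanine dye excluded from live cells that stains DNA of dead HepG2 cells, with signal proportional to cytotoxicity. Plates were read at 0, 8, 16, 24, 32 and 40 h after compound addition.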

[5] = A CellTox Green Cytotoxicity Assay to monitor cytotoxicity in HEK293 cells - 8 hour (AID 1224884); further: nearly all actives have a fitted effect of over 35% in size
Summary of the method: as §3

[6] = qHTS RealTime-Glo MT Cell Viability Assay in HepG2 cells - 16 hour (AID 1224885); further: nearly all actives have a fitted effect of over 50% in size
Summary of the method: as §1

[7] = qHTS RealTime-Glo MT Cell Viability Assay in HEK293 cells - 24 hour (AID 1224886); further: top concentration of the series differs between compounds; nearly all actives have a fitted effect of over 50% in size
Summary of the method: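 HEK293 cells seeded with NanoLuc/prosubstrate reagent, rested 5 h at 37 C, then dosed and kept at 37 C up to 40 h. Nonlytic real-time luminescence from viable cells read at 0, 8, 16, 24, 32 and 40 h.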

[8] = qHTS RealTime-Glo MT Cell Viability Assay in HEK293 cells - 8 hour (AID 1224887); further: top concentration of the series differs between compounds; nearly all actives have a fitted effect of over 50% in size
Summary of the method: as §2

[9] = A CellTox Green Cytotoxicity Assay to monitor cytotoxicity in HEK293 cells - 16 hour (AID 1224888); further: nearly all actives have a fitted effect of over 35% in size
Summary of the method: as §3

[10] = qHTS RealTime-Glo MT Cell Viability Assay in HepG2 cells - 0 hour (AID 1224889); further: nearly all actives have a fitted effect of over 50% in size
Summary of the method: as §1

[11] = A CellTox Green Cytotoxicity Assay to monitor cytotoxicity in HepG2 cells - 8 hour (AID 1224890); further: nearly all actives have a fitted effect of over 45% in size
Summary of the method: as §4

[12] = qHTS assay to identify small molecule antagonists of the estrogen receptor alpha (ER-alpha) signaling pathway using the BG1 cell line in the presence of 0.1 nM 17-beta-estradiol - cell viability counter screen (AID 1259241); further: nearly all actives have a fitted effect of over 40% in size
Summary of the method: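 Live-cell protease activity (CellTiter-Fluor fluorescence, 30 min) was read in the same wells after VM7Luc4E2 cells had been exposed to compounds with 0.1 nM 17beta-estradiol for 22 hr at 37C.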

[13] = qHTS assay to identify small molecule antagonists of the androgen receptor (AR) signaling pathway using the MDA cell line in the presence of 0.5 nM R1881 - cell viability counter screen (AID 1259242); further: nearly all actives have a fitted effect of over 45% in size
Summary of the method: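 Counter screen for cytotoxicity run in the same wells as the AR antagonist reporter screen: MDA-kb2 cells were treated 16 hr with test compounds and 0.5 nM R1881, then live-cell protease activity was measured by fluorescence.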

[14] = biological target: Estrogen receptor (Homo sapiens) (UniProt P03372); assay: qHTS assay to identify small molecule antagonists of the estrogen receptor alpha (ER-alpha) signaling pathway using the BG1 cell line in the presence of 0.1 nM 17-beta-estradiol (AID 1259244); further: nearly all actives have a fitted effect of over 50% in size
Sequence of Estrogen receptor (Homo sapiens) (P03372 whole entry, looked up): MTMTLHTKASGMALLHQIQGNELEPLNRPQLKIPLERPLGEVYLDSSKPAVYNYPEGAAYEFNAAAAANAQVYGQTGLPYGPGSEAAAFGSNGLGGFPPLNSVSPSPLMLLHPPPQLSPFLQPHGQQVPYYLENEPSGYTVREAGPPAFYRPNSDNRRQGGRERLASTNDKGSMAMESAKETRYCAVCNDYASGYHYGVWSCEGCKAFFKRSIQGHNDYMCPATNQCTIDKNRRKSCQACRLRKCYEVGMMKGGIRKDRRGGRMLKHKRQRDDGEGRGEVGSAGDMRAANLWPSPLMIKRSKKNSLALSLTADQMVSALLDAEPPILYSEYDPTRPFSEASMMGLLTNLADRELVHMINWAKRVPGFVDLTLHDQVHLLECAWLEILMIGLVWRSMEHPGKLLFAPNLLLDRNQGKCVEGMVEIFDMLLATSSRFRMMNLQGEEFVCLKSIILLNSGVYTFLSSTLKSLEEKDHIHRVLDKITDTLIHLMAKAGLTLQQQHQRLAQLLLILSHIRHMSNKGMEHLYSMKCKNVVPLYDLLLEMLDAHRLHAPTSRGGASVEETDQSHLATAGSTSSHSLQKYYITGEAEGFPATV
Summary of the method: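 Cells: VM7Luc4E2, endogenous ER-alpha, 4x ERE-luc stable. Pre-culture 5 d, phenol red-free, charcoal-stripped FBS. Plated 24 h, compound + E2 0.1 nM final, 22 h 37C/5% CO2. Readout ONE-Glo luminescence.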

[15] = qHTS assay to identify small molecule HDAC inhibitors (AID 1259364); further: top concentration of the series differs between compounds; nearly all actives have a fitted effect of over 45% in size
Summary of the method: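 Luminescence from a cell-permeant luminogenic class I/II HDAC substrate reports endogenous deacetylase activity in intact HCT-116 cells treated with compounds for 2 h.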

[16] = A CellTox Green Cytotoxicity Assay to monitor cytotoxicity in HepG2 cells - 24 hour (AID 1224878); further: nearly all actives have a fitted effect of over 45% in size
Summary of the method: as §4

[17] = A CellTox Green Cytotoxicity Assay to monitor cytotoxicity in HepG2 cells - 40 hour (AID 1224879); further: nearly all actives have a fitted effect of over 40% in size
Summary of the method: as §4

[18] = A CellTox Green Cytotoxicity Assay to monitor cytotoxicity in HepG2 cells - 32 hour (AID 1224883); further: nearly all actives have a fitted effect of over 50% in size
Summary of the method: as §4

[19] = qHTS assay to identify small molecule phospholipidosis (PLD) inducers (AID 1259344; active means well fitted curve in the direction sought with a large enough effect; an effect the other way counts as inactive or inconclusive)
Summary of the method: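 Phospholipidosis is scored by imaging LipidTOX-stained pits in HepG2 cells exposed to compound for 24 h at 37 C; pit counts and integrated intensities per well and per cell serve as outputs.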

[20] = biological target: Androgen receptor (Homo sapiens) (UniProt P10275); assay: qHTS assay to identify small molecule antagonists of the androgen receptor (AR) signaling pathway using the MDA cell line in the presence of 0.5 nM R1881 (AID 1259243); further: nearly all actives have a fitted effect of over 50% in size
Sequence of Androgen receptor (Homo sapiens) (P10275 whole entry, looked up): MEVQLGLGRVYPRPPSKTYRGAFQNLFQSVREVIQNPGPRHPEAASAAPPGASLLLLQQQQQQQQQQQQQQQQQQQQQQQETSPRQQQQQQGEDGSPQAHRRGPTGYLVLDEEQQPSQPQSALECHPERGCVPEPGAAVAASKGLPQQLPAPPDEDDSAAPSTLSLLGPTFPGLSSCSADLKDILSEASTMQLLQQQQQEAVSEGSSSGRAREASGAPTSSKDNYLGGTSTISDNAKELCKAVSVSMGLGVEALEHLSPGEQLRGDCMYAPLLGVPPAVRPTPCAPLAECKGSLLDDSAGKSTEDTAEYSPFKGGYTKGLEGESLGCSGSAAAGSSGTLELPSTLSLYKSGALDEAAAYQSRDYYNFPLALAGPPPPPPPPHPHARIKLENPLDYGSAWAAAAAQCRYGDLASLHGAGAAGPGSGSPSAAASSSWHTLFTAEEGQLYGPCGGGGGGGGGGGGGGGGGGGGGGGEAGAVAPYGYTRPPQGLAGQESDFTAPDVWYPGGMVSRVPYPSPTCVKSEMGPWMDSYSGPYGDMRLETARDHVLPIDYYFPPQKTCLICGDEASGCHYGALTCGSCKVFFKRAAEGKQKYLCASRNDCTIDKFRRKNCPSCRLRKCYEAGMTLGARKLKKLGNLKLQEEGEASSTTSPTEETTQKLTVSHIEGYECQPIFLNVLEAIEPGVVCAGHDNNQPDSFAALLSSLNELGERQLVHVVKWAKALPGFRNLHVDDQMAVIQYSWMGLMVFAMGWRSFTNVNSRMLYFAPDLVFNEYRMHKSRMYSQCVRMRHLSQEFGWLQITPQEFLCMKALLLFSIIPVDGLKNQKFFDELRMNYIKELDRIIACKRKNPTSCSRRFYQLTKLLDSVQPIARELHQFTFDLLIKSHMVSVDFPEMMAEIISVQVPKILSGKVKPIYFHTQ
Summary of the method: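 Luciferase luminescence is the read-out: compounds are tested for suppressing 0.5 nM R1881-driven MMTV reporter activity in MDA-kb2 cells after 16 hr at 37C.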

Measured: Potency

CCO[Si](CC(C)C)(OCC)OCC
not listed: [16] | [17] | [18] | [19] | [20]
inactive: all other assays above

CC1(C)S[C@@H]2[C@H](NC(=O)Cc3ccccc3)C(=O)N2[C@H]1C(=O)O (tested in a mixture with another compound)
not listed: [2] | [7] | [13] | [15] | [20]
inactive: all other assays above

CCCCN(CCCC)CCCCCCN(CCCC)CCCC
not listed: [13] | [18] | [19] | [20]
inactive: all other assays above

NNC(=O)OCc1ccccc1
not listed: [2] | [5] | [13] | [19]
inactive: all other assays above
